# Compound activity from PubChem.
# Rango release inh: prevents RanGTP from dissociating the Rango-importin beta complex. Potency, µM (doses to about 46.1 µM), inactives show at the top dose activity change, negative = inhibition. actives 0.071% (n = 340,000). O95149+P62826. Biochemical FRET Rango-importin beta, RanGTP-induced dissociation; also: potency is read from the fitted curve at half-maximal effect; % of control where 0% means no effect; nearly all actives have a fitted effect of over 45% in size
#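 Rango/importin beta premix (0.1/0.25 uM final), PBS + 1 mM DTT + 0.02% Tween-20 + 0.1% BSA; cpd 5 min RT; FRET pre-read; + RanGTP-RCC1 (0.6 uM Ran, 2 mM GTP, 0.2 uM RCC1); 45 min RT; FRET post-read, ex 430, em 486/530 nm.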
# ClpP mod: qHTS Assay for Activators of ClpP. ATP-dependent Clp protease proteolytic subunit (Bacillus subtilis (strain 168)), P80244. purified B. subtilis ClpP, FRET peptide cleavage, 20 min. Potency, µM (series often up to 57.5 µM), without a hit: at the highest dose activity change, negative = active. actives 1.9% (n = 340,000). AID 651965, 2013; active = well fitted falling curve with a large enough effect; inconclusive = small, poorly fitted or top-dose-only effect; inactive = no such curve, though single readings can be large or run the other way; also: potency is read from the fitted curve at half-maximal effect; the source files actives as falling curves though it sought activators and does not explain the sign; nearly all actives have a fitted effect of over 65% in size
# Target sequence (P80244 whole entry, looked up): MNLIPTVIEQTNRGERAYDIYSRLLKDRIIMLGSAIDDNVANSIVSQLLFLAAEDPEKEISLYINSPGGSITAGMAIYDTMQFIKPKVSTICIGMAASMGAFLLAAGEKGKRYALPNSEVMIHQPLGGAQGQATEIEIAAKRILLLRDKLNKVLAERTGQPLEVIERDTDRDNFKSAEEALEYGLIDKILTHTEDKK
#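 Buffer: 100 mM Tris/HCl pH8, 100 mM KCl, 0.05% low protease BSA, 2.5% glycerol, 0.01% Tween-20. ClpP 10 microg/mL final; 20 min RT; delta FRET normalized to ADEP and DMSO controls.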
# Rango complex inh: prevents formation of the Rango-importin beta complex; AID 540263; Rango CFP/YFP FRET sensor + importin beta, 45 min; Potency, µM (doses to about 92.2 µM), inactives show at the top dose inhibition of complex formation; actives 0.031% (n = 340,000); Q14974;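 also: potency is read from the fitted curve at half-maximal effect; 0% = DMSO wells and 100% = buffer wells lacking importin beta; nearly all actives have a fitted effect of over 15% in size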
#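 FRET biosensor Rango (snurportin 1 IBB between N-terminal EYFP and C-terminal Cerulean), 50 nM in PBS/1 mM DTT/0.02% Tween-20/0.1% BSA, preincubated 5 min RT with compound; 0.125 microM importin beta added, 45 min RT, CFP/YFP FRET ratio read.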
# MBNL1-CUG inh: blocks human MBNL1 binding to CUG repeat RNA; actives 0.036% (n = 280,000); Potency, µM (top dose mostly 57.5 µM), inactives show at the top dose activity change, negative = inhibition, actives largely listed as inhibitors; TR-FRET MBNL1-His/biotin-(CUG)12 binding, 665/545 ratio; Q9NR56; AID 2675; active = well fitted inhibition curve with a large enough effect in the signal ratio, with a control signal flat, not every such curve was filed as active; inconclusive = small, poorly fitted or top-dose-only effect, or effect the other way, or a change in a side signal; inactive = no such curve, though single readings can be large or run the other way; the % refers to the signal ratio; also: potency is read from the fitted curve at half-maximal effect; % is scaled to controls: 0 for no effect and ±100 for the full control effect
# Target sequence (Q9NR56 whole entry, looked up): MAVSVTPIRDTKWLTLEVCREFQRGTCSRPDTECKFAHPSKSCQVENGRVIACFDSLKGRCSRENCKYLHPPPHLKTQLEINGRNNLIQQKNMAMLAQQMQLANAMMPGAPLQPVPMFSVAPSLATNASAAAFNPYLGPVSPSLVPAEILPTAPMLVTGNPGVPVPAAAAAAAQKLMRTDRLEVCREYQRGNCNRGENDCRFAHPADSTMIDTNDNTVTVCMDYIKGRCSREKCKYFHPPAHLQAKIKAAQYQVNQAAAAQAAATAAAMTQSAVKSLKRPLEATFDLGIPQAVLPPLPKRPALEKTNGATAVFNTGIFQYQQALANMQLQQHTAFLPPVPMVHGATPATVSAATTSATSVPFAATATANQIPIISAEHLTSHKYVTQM
#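 Compound titration spanned 92 nM–58 uM against the MBNL1-His/biotin-(CUG)12 complex. After 60 min at room temperature with 5 nM streptavidin-XL665 and 0.055 ng/ul terbium anti-His, ratiometric 665/545 nm emission (Ex 340 nm) normalized to controls.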
# CBFb RUNX1 block: blocks binding between human CBF-beta and RUNX1 | 230,000 tested, under 10 active | Q01196+Q13951 | Potency, µM (titrated, usually from 59.8 µM), inactives show top-dose activity, negative = inhibition, actives largely listed as inhibitors | AlphaScreen CBFb-His/RUNX1-biotin binding, biochemical; active = well fitted curve in the direction sought with a large enough effect; inconclusive = small, poorly fitted or top-dose-only effect, or effect the other way, or another doubt; inactive = no such curve, though single readings can be large or run the other way; also: % of control where 0% means no effect
#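 AlphaScreen proximity signal reports loss of binding between His-tagged CBF-beta and biotin-labelled RUNX1, each at 30 nM. Proteins are pre-associated for 20 minutes, compounds added for 15 minutes, then beads for 90 minutes, all at ambient temperature.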
# * = called active by the depositor; ? = inconclusive; · = not tested or not shown. The sample as a whole holds a higher share of hits than the screen did. Unless noted, calls follow the shape of the full dose curve.
SMILES,Rango release inh,ClpP mod,Rango complex inh,MBNL1-CUG inh,CBFb RUNX1 block
C=CCNc1nc(NCc2cccc(OC)c2)c2sc(-c3ccccc3)cc2n1,·,20µM*,·,·,·
COc1ccc(-c2[nH]c(-c3ccc(F)cc3)nc2SCC(=O)Nc2ccc(OC)c(OC)c2)cc1,·,-12%,·,·,·
Cc1ccc(-c2nnn(CC(=O)Nc3ccccc3-c3ccccc3)n2)c(-n2cnnn2)c1,-6%,11µM*,0%,-3%,-10%
O=C(Nc1cc(S(=O)(=O)N2CCCCCC2)ccc1OCC(F)(F)F)C1CCC1,-8%,2%,-2%,2%,·
O=C1c2ccccc2C(=O)N1c1cccc(N2C(=O)c3ccccc3C2=O)n1,·,0%,·,·,·
CCOc1cc(C(=S)N2CCOCC2)ccc1OC(=O)/C=C/c1ccc(OC)c(OC)c1,-5%,25µM*,-5%,5%,-6%
O=C(O)c1c2c(nc3ccccc13)CCCC2,·,-3%,·,·,·
CCn1c(-c2ccco2)n[nH]c1=S,-18%,?,-4%,4%,8%
CC1(C)Cc2[nH]c(=O)c(C#N)cc2CS1,10%,14µM*,4%,14%,9%
CCSc1nc(-c2ccc(OC)cc2)nc2c1Cc1c(CO)cnc(C)c1O2,·,-2%,·,·,·
Cc1nnc(NC(=O)c2sc3ccccc3c2Cl)s1,2%,-6%,3%,45%,2%
COC(=O)c1ccc(CNCC(O)COc2ccc(-c3ccccc3)cc2)cc1 (stereo unspecified),-22%,·,-1%,-1%,·
COc1ccc(-c2cc(C(=O)NCCN3CCOCC3)c3ccccc3n2)cc1OC,-10%,-4%,-5%,?,·
Cc1cc(=O)oc2c(CN3CCCC3)c(O)c(Cl)cc12,15µM*,-1%,?,26%,·
Clc1ccc(C2=C3CCCCn4c(-c5ccccc5)c[n+](c43)C2)cc1,-17%,10µM*,?,-2%,-10%
CCN(CC)c1ccc(/C=N/OC(C)C(=O)Nc2ccc(C)cc2)cc1 (stereo unspecified),-11%,28µM*,2%,8%,1%
COc1ccc(N2CCN(C(=O)COC(=O)c3oc4ccc(OC)cc4c3C)CC2)cc1,-13%,25µM*,1%,·,·
COc1ccc(CC(=O)NNc2ncnc3c2cnn3-c2ccc(C)cc2)cc1,15µM*,-4%,-7%,-3%,-2%
COc1ccc(-c2ccc(-c3noc(-c4cccc(OC)c4)n3)c(OC)n2)cc1,-17%,3.2µM*,?,1%,8%
CC(C)Nc1nc(NCCOc2ccccc2Cl)c2sc(-c3ccccc3)cc2n1,·,25µM*,·,·,·
Cc1ccc(S(=O)(=O)Nc2ccccc2C(=O)Nc2nc(-c3ccc(F)cc3)cs2)cc1,4%,16µM*,0%,-4%,-9%
COCCN(C(=O)COC(=O)Cc1coc2cc3c(cc12)CCC3)c1c(N)n(Cc2ccccc2)c(=O)[nH]c1=O,-11%,18µM*,-2%,·,·
Cc1cc(Oc2ccc(N)cn2)ccc1Cl,-13%,0%,6%,0%,1%
O=C(CNC(=O)c1ccc(Cl)cc1)OCc1cc(=O)n2nc(C3CC3)sc2n1,·,-7%,·,·,·
O=C(Nc1ccc2nc(SCCOc3ccccc3Cl)sc2c1)c1cccs1,·,11µM*,·,·,·
SMILES,Rango release inh,ClpP mod,Rango complex inh,MBNL1-CUG inh,CBFb RUNX1 block
COc1ccc(CN2C(=O)N(c3ccccc3)C(=O)C2c2ccccc2)cc1COc1ccc(NC(C)=O)cc1 (stereo unspecified),·,0%,·,·,·
COc1ccc(OC)c(/C=N/NC(=O)c2cc(-c3ccc(C)o3)nc3ccccc23)c1,?,164%,?,·,3%
CC(C)c1ccc(C(=O)Nc2cc(-c3ccccc3F)nn2-c2ccccc2)cc1,·,-16%,·,·,·
O=C(CCc1ccc(S(=O)(=O)NCc2ccccc2)cc1)NCc1cccnc1,?,14µM*,?,·,11%
O=C(Nc1ccc(NC(=O)c2cc3ccccc3o2)cc1)c1ccco1,-8%,·,-1%,3%,·
COc1ccc(CN2CCN(c3cc(C)nc4c5c(C)cc(C)nc5nn34)CC2)cc1F,-6%,11µM*,?,10%,0%
COCCCn1c(-c2ccc(Cl)cc2)n[nH]c1=S,1%,-10%,-3%,2%,-10%
Nc1cc(C(=O)O)ccc1Nc1ccccc1,-5%,10µM*,?,21%,-3%
Cc1ccc(NC(=O)C(C)Sc2nc3c(c(=O)[nH]2)CCCC3)cc1Cl (stereo unspecified),·,1%,·,·,·
O=C(NCc1ccco1)c1cnn2c(C(F)F)cc(-c3ccccc3)nc12,-2%,?,?,1%,4%
CCOc1ccccc1C(=O)N(Cc1ccco1)Cc1ccco1,·,0%,·,·,·
C=C(C)[C@@H]1C2=CC(C(=O)OC)=C(C[C@@H](C(=C)C)[C@H]3O[C@H]3C3=C[C@H]1OC3=O)O2,·,-4%,·,·,·
CCCc1cc(=O)oc2cc(C)cc(OCC(=O)O)c12,10%,16µM*,7%,7%,7%
O=C(COC(=O)c1ccc(C(F)(F)F)cc1)NC(=O)C1CCCCC1,·,-3%,·,·,·
Cc1ccc2nc(-c3ccc(NC(=O)CN(c4ccccc4C)S(C)(=O)=O)cc3)sc2c1,-26%,25µM*,?,0%,11%
CCCCC1C(C#N)=C(C)NC2=C1C(=O)CC(C)(C)C2 (stereo unspecified),?,13µM*,?,12%,3%
Cc1nc2c(C(=O)NC(C)c3ccccc3)cnn2c(C)c1Cc1ccccc1 (stereo unspecified),·,32µM*,·,·,·
O=C(Cc1ccccc1[N+](=O)[O-])NCc1ccc2c(c1)OCO2,0%,32µM*,0%,·,-7%
Cc1cc(=O)oc2c(CN3CCCCC3)c(O)c(Cl)cc12,?,-24%,?,40%,8%
Cc1nc(SCC(=O)NCc2ccco2)[nH]c(=O)c1C,1%,-1%,3%,-3%,1%
CC(C)c1nn2c(=O)cc(COC(=O)c3ccccc3NC(=O)c3cccc(Cl)c3)nc2s1,·,10µM*,·,·,·
Clc1ccc2[nH]c3c(c2c1)CCc1cn[nH]c1-3,-9%,28µM*,0%,4%,-10%
Cc1cc(C)n2nc(C(=O)N3CCCC(N4CCN(c5ccccc5C)CC4)C3)cc2n1 (stereo unspecified),4%,28µM*,4%,-3%,·
O=S1(=O)N(Cc2ccccc2F)CCCN1Cc1c(F)cccc1Cl,0%,32µM*,-2%,-4%,·
Cc1ccc(Nc2nc(-c3ccc(S(=O)(=O)N4CCOCC4)cc3)cs2)cc1Cl,14%,16µM*,2%,-6%,-7%
